For two sequences, binding signal results are on record in publication PMC7862700, “An all-to-all approach to the identification of sequence-specific readers for epigenetic DNA modifications on cytosine”.

Experiment in all cases: DAPPL (digital affinity profiling via proximity ligation, sequencing); 10 mM Tris-HCl pH 7.5, 50 mM NaCl, 1 mM DTT, 4% glycerol, room temperature, 30 min; GST-TFs on glutathione beads, 16-mer random dsDNA library, 0.1% formaldehyde crosslink after washing; high values mean tight binding
Holding throughout (settings): protein: recombinant; tags: N-terminal GST; dsDNA, one strand shown

One assay concerns the target T1, GABPA (Homo sapiens, UniProt Q06546 1-454).
T1 sequence: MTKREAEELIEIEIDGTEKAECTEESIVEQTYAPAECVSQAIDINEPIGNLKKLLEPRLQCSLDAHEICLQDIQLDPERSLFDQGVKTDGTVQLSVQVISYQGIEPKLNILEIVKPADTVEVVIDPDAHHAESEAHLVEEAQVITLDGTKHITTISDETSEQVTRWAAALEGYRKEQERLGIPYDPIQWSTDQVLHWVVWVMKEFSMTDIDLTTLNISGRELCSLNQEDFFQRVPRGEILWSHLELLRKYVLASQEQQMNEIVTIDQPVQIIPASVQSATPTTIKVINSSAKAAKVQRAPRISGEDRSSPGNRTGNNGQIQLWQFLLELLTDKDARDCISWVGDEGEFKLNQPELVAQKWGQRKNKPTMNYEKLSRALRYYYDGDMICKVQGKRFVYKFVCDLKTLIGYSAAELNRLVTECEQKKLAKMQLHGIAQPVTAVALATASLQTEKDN
In outline:
(§1)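 Pools were built from human transcription factors expressed in yeast as GST fusions, captured on glutathione beads and DNA-barcoded, along with a tag-only sample. Incubation with 200 nmole of a 16-mer random double-stranded DNA library lasted 30 min at room temperature in Tris/NaCl/DTT/glycerol buffer, and was followed by washing, 0.1% formaldehyde crosslinking, proximity ligation, PCR amplification and Illumina NextSeq500 sequencing. Binding signal is the quotient of each hexamer's read frequency for a factor and its frequency for the tag-only sample.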

In another assay the target is T2, ERG (Homo sapiens, UniProt P11308 1-479).
T2 sequence: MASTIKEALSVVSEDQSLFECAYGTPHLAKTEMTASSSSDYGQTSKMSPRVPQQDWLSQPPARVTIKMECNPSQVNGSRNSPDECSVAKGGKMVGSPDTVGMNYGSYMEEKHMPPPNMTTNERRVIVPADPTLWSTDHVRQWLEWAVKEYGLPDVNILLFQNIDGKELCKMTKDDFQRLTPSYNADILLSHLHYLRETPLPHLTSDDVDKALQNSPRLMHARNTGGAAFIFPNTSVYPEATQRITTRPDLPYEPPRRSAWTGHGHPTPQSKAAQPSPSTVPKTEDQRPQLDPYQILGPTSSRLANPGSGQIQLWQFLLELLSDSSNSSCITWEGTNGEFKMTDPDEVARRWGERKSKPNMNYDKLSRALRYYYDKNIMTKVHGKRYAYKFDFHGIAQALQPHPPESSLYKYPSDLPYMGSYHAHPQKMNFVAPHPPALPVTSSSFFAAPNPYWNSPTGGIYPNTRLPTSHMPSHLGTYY
In outline:
as §1

Another assay concerns the target ELF1 (Homo sapiens, UniProt P32519 1-619). A digest of the protocol:
as §1

The target in another assay is T3, EHF (Homo sapiens, UniProt Q9NZC4 1-300).
T3 sequence: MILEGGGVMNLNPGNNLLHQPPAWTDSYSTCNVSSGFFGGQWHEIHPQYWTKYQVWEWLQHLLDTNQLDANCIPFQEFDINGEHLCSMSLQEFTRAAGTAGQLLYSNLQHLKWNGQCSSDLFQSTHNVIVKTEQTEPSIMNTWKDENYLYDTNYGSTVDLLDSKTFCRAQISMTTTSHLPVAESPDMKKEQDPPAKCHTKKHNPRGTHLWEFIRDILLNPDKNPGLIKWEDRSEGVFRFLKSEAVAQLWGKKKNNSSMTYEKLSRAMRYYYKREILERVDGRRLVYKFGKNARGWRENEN
In outline: as §1

The next assay addresses SPI1 (Homo sapiens, UniProt P17947 1-270). In outline:
as §1

For another assay, the target named is SPIB (Homo sapiens, UniProt Q01892 1-262). In outline:
as §1

A further assay has as its target T4, FEV (Homo sapiens, UniProt Q99581 1-238).
T4 sequence: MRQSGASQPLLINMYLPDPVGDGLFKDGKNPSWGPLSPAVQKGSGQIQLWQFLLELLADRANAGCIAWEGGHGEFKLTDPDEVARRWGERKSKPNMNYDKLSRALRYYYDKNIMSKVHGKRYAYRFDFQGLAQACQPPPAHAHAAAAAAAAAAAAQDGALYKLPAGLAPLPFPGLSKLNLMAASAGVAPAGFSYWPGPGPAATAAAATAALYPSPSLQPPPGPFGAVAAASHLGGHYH
In outline:
as §1

Another assay has as its target ETV5 (Homo sapiens, UniProt P41161 1-510). A digest of the protocol:
as §1

A further assay deals with ELF4 (Homo sapiens, UniProt Q99607 1-663). In outline: as §1
In another assay the target is T5, ELK4 (Homo sapiens, UniProt P28324-2 1-405).
T5 sequence: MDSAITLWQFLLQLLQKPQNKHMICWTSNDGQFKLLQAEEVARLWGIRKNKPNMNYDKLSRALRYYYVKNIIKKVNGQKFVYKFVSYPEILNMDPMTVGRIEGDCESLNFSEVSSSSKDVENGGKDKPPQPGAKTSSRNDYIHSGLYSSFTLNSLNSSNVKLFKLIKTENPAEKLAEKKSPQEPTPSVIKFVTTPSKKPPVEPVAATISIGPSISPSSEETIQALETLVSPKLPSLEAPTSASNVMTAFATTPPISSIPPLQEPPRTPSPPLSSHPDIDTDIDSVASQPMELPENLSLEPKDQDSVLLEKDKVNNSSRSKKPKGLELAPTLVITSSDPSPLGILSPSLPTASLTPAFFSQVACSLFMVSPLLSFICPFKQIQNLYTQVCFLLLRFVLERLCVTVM
In outline:
as §1

The next assay deals with T6, ETV2 (Homo sapiens, UniProt O00321 1-342).
T6 sequence: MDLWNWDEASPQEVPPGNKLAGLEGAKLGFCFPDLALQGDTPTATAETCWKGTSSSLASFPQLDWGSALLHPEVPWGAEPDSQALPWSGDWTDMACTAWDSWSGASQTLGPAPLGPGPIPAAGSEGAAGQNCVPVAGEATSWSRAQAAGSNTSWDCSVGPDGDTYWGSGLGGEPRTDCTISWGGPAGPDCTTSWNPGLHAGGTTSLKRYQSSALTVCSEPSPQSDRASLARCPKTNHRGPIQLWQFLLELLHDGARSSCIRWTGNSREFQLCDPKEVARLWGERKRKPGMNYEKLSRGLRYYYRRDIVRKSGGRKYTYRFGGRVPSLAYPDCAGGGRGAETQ
In outline:
as §1

The next assay concerns the target ETV1 (Homo sapiens, UniProt P50549 1-477). In outline: as §1
Another assay deals with T7, ERF (Homo sapiens, UniProt P50548 1-548).
T7 sequence: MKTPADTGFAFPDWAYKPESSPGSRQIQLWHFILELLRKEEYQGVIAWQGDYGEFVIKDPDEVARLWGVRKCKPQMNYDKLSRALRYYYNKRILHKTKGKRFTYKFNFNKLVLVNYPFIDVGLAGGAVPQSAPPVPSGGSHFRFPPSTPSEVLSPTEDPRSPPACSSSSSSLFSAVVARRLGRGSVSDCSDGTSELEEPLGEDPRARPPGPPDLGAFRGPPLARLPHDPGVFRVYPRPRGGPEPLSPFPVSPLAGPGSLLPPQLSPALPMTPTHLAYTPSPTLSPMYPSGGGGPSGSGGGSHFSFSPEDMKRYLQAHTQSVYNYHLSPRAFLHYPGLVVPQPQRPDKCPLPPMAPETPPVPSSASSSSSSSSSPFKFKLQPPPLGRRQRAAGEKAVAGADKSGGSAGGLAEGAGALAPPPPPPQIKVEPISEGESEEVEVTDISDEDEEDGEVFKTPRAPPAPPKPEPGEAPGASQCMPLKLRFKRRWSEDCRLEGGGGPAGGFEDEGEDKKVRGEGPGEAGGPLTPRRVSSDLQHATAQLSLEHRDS
A digest of the protocol: as §1

Another assay addresses T8, ETV3L (Homo sapiens, UniProt Q6ZN32 1-361).
T8 sequence: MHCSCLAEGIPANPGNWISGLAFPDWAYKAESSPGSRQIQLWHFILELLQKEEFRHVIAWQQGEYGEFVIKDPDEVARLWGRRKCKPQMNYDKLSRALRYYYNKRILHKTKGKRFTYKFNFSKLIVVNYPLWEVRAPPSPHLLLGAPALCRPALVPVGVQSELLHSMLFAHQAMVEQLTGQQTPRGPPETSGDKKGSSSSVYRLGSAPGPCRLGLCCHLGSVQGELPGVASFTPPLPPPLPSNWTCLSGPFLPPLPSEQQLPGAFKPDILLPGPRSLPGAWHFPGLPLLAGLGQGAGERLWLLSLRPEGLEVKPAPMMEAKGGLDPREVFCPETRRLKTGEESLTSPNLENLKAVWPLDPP
A digest of the protocol:
as §1

For another assay, the target named is T9, SPDEF (Homo sapiens, UniProt O95238 1-335).
T9 sequence: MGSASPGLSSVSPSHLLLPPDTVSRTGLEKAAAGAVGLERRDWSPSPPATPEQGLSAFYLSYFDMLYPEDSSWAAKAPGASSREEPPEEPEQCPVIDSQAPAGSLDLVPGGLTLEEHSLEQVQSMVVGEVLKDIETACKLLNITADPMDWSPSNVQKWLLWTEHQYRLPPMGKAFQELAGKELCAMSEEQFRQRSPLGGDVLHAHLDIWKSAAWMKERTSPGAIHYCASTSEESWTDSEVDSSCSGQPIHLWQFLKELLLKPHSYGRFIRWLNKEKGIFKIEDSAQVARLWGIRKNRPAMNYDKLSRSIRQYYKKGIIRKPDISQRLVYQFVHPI
In outline:
as §1

A further assay has as its target T10, ETV7 (Homo sapiens, UniProt Q9Y603 1-341).
T10 sequence: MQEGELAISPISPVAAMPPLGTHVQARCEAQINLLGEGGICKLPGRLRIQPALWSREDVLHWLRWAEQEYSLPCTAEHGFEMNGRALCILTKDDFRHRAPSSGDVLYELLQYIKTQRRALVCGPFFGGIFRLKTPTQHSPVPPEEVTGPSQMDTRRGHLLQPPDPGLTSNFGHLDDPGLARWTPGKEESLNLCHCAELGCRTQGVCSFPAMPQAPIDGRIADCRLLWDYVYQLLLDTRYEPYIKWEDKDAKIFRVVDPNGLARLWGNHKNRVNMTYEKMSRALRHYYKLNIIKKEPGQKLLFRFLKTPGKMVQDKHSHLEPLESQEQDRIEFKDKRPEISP
In outline:
as §1

The next assay concerns the target ETV6 (Homo sapiens, UniProt P41212 1-452). In outline:
as §1

In another assay the target is T11, ETS2 (Homo sapiens, UniProt P15036 1-469).
T11 sequence: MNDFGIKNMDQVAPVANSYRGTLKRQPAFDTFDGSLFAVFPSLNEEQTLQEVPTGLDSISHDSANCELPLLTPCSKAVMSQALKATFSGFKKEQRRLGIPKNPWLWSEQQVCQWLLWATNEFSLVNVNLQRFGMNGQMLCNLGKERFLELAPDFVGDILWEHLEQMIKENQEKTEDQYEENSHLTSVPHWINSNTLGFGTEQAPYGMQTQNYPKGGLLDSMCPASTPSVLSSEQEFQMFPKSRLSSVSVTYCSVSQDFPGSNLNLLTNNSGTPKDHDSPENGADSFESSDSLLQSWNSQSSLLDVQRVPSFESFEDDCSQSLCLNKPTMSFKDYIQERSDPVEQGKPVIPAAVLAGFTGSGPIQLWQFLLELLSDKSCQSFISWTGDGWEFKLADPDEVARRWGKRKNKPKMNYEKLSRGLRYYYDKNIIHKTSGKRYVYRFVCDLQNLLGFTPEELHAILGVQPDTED
In outline:
as §1

Chain of ETV5 (P41161 whole entry): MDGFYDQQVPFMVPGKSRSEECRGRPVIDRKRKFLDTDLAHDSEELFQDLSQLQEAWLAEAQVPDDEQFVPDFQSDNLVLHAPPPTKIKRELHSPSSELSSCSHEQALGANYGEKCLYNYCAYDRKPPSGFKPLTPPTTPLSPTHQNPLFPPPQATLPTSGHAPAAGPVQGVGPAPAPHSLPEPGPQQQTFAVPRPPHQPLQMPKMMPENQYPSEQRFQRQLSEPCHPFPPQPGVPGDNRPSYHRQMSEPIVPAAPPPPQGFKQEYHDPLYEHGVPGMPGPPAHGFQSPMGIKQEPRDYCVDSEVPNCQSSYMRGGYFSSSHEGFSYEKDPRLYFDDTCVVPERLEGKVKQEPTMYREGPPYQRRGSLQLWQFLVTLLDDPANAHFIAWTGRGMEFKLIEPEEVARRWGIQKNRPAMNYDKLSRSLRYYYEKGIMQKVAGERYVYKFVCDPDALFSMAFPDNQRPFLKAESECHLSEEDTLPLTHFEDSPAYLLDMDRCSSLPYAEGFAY
Chain of ETV1 (P50549 whole entry): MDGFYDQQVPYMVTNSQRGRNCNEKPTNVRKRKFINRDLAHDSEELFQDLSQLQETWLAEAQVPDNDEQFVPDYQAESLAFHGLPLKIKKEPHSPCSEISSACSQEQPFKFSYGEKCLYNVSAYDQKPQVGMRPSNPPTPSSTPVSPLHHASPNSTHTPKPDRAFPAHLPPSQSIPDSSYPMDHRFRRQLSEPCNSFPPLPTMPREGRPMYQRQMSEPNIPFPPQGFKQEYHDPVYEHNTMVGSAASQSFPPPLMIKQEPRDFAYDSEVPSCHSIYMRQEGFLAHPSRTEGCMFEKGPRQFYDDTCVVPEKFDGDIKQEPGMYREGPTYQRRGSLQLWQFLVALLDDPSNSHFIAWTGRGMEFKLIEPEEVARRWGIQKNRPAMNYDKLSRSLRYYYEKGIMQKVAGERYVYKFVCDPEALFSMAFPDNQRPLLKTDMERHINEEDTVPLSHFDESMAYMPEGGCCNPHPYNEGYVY
Chain of ETV6 (P41212 whole entry): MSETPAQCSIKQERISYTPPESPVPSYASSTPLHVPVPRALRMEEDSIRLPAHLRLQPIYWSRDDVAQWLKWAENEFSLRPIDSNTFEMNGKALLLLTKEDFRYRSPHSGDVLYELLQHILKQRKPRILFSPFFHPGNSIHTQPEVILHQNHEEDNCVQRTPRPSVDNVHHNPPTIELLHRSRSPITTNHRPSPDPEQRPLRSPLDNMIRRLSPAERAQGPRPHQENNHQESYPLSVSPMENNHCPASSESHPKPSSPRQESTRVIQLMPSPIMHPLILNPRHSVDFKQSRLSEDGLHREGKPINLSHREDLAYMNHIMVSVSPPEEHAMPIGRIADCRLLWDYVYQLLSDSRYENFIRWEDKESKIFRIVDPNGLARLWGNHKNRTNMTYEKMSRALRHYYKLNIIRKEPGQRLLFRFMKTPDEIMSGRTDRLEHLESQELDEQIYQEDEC
Chain of ELF4 (Q99607 whole entry): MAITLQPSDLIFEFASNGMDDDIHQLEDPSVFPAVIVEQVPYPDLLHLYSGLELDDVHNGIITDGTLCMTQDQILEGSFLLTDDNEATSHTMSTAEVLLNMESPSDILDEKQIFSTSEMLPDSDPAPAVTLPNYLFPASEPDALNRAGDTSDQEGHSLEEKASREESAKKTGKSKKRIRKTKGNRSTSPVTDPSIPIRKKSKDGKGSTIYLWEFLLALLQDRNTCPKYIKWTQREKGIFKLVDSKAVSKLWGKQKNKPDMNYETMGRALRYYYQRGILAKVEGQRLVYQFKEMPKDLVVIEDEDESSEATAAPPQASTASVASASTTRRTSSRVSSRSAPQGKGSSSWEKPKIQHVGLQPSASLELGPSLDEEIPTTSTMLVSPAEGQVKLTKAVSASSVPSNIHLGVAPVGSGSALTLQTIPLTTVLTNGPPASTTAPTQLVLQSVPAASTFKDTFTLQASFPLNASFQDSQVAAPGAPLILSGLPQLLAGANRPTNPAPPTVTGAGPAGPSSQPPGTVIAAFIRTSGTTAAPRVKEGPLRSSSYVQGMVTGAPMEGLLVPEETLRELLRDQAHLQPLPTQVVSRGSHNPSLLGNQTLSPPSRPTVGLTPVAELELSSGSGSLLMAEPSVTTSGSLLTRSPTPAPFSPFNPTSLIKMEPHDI
Chain of SPIB (Q01892 whole entry): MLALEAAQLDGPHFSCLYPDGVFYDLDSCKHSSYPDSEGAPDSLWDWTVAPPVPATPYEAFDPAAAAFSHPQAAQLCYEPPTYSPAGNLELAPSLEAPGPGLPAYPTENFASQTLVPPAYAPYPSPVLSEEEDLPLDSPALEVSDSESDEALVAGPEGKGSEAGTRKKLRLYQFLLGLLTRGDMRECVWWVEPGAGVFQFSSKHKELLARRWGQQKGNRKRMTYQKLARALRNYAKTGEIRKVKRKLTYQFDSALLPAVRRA
Chain of ELF1 (P32519 whole entry): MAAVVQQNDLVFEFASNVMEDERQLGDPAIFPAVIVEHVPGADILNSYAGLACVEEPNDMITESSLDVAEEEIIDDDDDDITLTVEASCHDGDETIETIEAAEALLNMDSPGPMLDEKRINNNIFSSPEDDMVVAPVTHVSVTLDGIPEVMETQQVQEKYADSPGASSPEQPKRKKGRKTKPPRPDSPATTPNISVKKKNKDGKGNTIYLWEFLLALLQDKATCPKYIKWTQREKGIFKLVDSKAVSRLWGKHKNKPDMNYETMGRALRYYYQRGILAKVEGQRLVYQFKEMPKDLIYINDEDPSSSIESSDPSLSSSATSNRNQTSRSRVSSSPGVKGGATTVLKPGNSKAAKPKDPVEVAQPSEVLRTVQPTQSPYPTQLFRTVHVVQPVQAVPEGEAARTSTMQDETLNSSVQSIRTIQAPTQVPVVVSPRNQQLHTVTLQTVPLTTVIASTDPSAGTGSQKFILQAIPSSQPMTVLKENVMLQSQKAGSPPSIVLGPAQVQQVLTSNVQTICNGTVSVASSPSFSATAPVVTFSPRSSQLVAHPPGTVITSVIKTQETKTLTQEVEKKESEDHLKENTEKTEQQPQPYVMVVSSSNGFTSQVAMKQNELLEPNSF

As for CATAAT, the binding signal is 1.01 fold enrichment (6-mer frequency, TF over GST control) with GABPA; 1.1 fold enrichment (6-mer frequency, TF over GST control) in the assay with ERG; 1.02 fold enrichment (6-mer frequency, TF over GST control) in the assay with ELF1; 1.13 fold enrichment (6-mer frequency, TF over GST control) with EHF; 1 fold enrichment (6-mer frequency, TF over GST control) in the assay with SPI1; 1.04 fold enrichment (6-mer frequency, TF over GST control) with SPIB. In addition, the binding signal is 1.01 fold enrichment (6-mer frequency, TF over GST control) with FEV; 1.09 fold enrichment (6-mer frequency, TF over GST control) with ETV5; 1.01 fold enrichment (6-mer frequency, TF over GST control) in the assay with ELF4; 1.03 fold enrichment (6-mer frequency, TF over GST control) with ELK4; 1 fold enrichment (6-mer frequency, TF over GST control) in the assay with ETV2; 1.05 fold enrichment (6-mer frequency, TF over GST control) in the assay with ETV1. The binding signal is 1.02 fold enrichment (6-mer frequency, TF over GST control) with ERF; 1.01 fold enrichment (6-mer frequency, TF over GST control) with ETV3L; 1 fold enrichment (6-mer frequency, TF over GST control) with SPDEF; 1.02 fold enrichment (6-mer frequency, TF over GST control) in the assay with ETV7; 1.07 fold enrichment (6-mer frequency, TF over GST control) with ETV6.
CGAACG: the binding signal in the assay with EHF is 1 fold enrichment (6-mer frequency, TF over GST control); in the assay with ETV5 it was 1.03 fold enrichment (6-mer frequency, TF over GST control); in the assay with ETV2, 1.09 fold enrichment (6-mer frequency, TF over GST control); with ERF, 1.11 fold enrichment (6-mer frequency, TF over GST control); with ETS2, 1.03 fold enrichment (6-mer frequency, TF over GST control); with ETV7, 1.02 fold enrichment (6-mer frequency, TF over GST control).
